For seven compounds, Potency results are on record in PubChem BioAssay (Tox21).

Test [1] can be described thus: qHTS assay to identify aromatase inhibitors - cell viability counter screen (AID 743084).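 Also: cells stimulated with testosterone during compound exposure; nearly all actives have a fitted effect of over 55% in size.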
Test [2] concerns the target Aryl hydrocarbon receptor (Homo sapiens) (UniProt P35869). As to the kind of experiment: qHTS assay to identify small molecule that activate the aryl hydrocarbon receptor (AhR) signaling pathway (AID 743085).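 Also: HG2L7.5c1 human HepG2 liver cells with stably integrated DRE-driven firefly reporter; series mostly up to about 70 µM; nearly all actives have a fitted effect of over 15% in size.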 A digest of the protocol:
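24 h compound exposure, 37C, HepG2-derived HG2L7.5c1 cells with DRE-responsive luciferase. Readouts: fluorescence viability, then luminescence at room temperature after 30 min.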
(Quantitative high-throughput screening tests each substance at several concentrations.)

The nature of test [3]: qHTS assay to identify small molecule that activate the aryl hydrocarbon receptor (AhR) signaling pathway - cell viability counter screen (AID 743086).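 Also: HepG2 liver cells carrying the AhR DRE luciferase reporter; series mostly up to about 70 µM; nearly all actives have a fitted effect of over 45% in size.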 The method, boiled down: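 HepG2-AhR-luc (HG2L7.5c1) cells, 4000/well, treated 24 h at 37 C with compound; viability measured as CellTiter-Fluor fluorescence after 30 min in the same wells as the luciferase read.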
For test [4], the target named is Peroxisome proliferator-activated receptor gamma (Homo sapiens) (UniProt P37231). As to the kind of experiment: qHTS assay to identify small molecule agonists of the peroxisome proliferator-activated receptor gamma (PPARg) signaling pathway (AID 743094; active = well fitted activation curve with a large enough effect in the signal ratio in the repeat runs, not every such curve was filed as active; the % refers to the signal ratio). The method, boiled down: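 Compounds dissolved in DMSO were added to PPARg UAS-bla HEK293H cells for 17 h at 37C, and reporter expression was quantified by fluorescence intensity after 1 h with LiveBLAzer B/G FRET substrate.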
Sequence of Peroxisome proliferator-activated receptor gamma (Homo sapiens) (P37231 whole entry, looked up): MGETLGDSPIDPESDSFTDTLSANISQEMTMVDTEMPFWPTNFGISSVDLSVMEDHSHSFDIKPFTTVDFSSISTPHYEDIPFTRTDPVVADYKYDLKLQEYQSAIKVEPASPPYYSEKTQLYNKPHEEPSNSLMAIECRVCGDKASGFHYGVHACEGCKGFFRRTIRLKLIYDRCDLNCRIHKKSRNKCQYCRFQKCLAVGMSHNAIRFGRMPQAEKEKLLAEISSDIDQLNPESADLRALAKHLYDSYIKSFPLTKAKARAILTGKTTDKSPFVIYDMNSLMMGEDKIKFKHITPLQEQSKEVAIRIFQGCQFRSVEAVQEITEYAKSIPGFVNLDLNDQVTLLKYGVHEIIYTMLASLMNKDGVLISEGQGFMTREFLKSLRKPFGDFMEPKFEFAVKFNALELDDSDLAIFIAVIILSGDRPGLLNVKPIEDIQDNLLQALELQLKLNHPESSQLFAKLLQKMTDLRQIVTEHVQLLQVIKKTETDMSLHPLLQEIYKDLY

For test [5] the target is unchanged. As to the kind of experiment: qHTS assay to identify small molecule antagonists of the peroxisome proliferator-activated receptor gamma (PPARg) signaling pathway (AID 743191; calls by dose curve; also: series mostly up to about 63 µM; nearly all actives have a fitted effect of over 30% in size). The method, boiled down: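 GeneBLAzer PPARg UAS-bla HEK293H cells, 5 h post-plating, exposed to compounds 17 h at 37C. LiveBLAzer B/G FRET substrate added for 1 h at room temperature; beta-lactamase reporter read by fluorescence intensity.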

Test [6] can be described thus: qHTS assay to identify small molecule antagonists of the peroxisome proliferator-activated receptor gamma (PPARg) signaling pathway - cell viability counter screen (AID 743194). Also: nearly all actives have a fitted effect of over 55% in size. The method, boiled down: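 Cytotoxicity counter screen in PPARg-bla HEK293H cells, same wells as reporter assay. Compounds plus 50 nM rosiglitazone (final) for 17 h at 37 C, then viability read by CellTiter-Glo luminescence.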

The nature of test [7]: qHTS assay for small molecule agonists of the antioxidant response element (ARE) signaling pathway (AID 743202; active = well fitted activation curve with a large enough effect in the signal ratio in the repeat runs, not every such curve was filed as active; the % refers to the signal ratio; also: potency is read from the fitted curve at half-maximal effect). A digest of the protocol:
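Agonist mode reporter screen: HepG2 cells with ARE-controlled beta-lactamase are incubated with test compounds for 16 h at 37 C, and beta-lactamase activity is measured as fluorescence of cleaved B/G FRET substrate.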

Test [8] can be described thus: qHTS assay for small molecule agonists of the antioxidant response element (ARE) signaling pathway - cell viability counter screen (AID 743203; calls by dose curve; also: nearly all actives have a fitted effect of over 55% in size). A digest of the protocol: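 Following 16 hrs of compound treatment at 37C, HepG2 cells with an ARE-controlled beta-lactamase gene were lysed with CellTiter-Glo. Luminescence was read after 30 min at room temperature.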
The nature of test [9]: qHTS assay for small molecule activators of the heat shock response signaling pathway - cell viability counter screen (AID 743209). Also: nearly all actives have a fitted effect of over 50% in size. The method, boiled down: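 Readout: CellTiter-Glo luminescence, 30 min at room temperature. System: HSE-bla HeLa cells, 1500/well, plated overnight. Treatment: compounds in DMSO, 5 h at 37 C.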
A short description of test [10]: qHTS assay for small molecule activators of the heat shock response signaling pathway (AID 743210; active = well fitted activation curve with a large enough effect in the signal ratio in the repeat runs, with a control signal flat, not every such curve was filed as active; the % refers to the signal ratio;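 also: HeLa cells with beta-lactamase reporter driven by heat shock elements; series mostly up to about 63 µM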). The method, boiled down:
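Quantitative high-throughput format using an engineered HeLa line in which heat shock response elements drive beta-lactamase; after 5 h with compound, cells received a B/G FRET substrate and fluorescence was read.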

Test [11] in a line: qHTS assay to identify small molecule agonists of the peroxisome proliferator-activated receptor delta (PPARd) signaling pathway - cell viability counter screen (AID 743211). Also: nearly all actives have a fitted effect of over 55% in size. A digest of the protocol:
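Luminescent ATP viability assay (CellTiter-Glo, 30 min RT) in UAS-bla HEK293H cells carrying the PPAR delta reporter construct, 3000 cells/well, after a 17 h compound treatment at 37 C.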

Test [12] addresses Peroxisome proliferator-activated receptor delta (Homo sapiens) (UniProt Q03181). The test is described as follows: qHTS assay to identify small molecule agonists of the peroxisome proliferator-activated receptor delta (PPARd) signaling pathway (AID 743212; calls by dose curve). The method, boiled down:
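Quantitative high-throughput agonist screen in a HEK293H beta-lactamase reporter line under UAS control. Compounds in DMSO, at 37 C. Fluorescence read after 2 h with FRET substrate at room temperature.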

Test [13] has the same target. The test is described as follows: qHTS assay to identify small molecule antagonists of the peroxisome proliferator-activated receptor delta (PPARd) signaling pathway (AID 743215; active = well fitted inhibition curve with a large enough effect in the signal ratio in the repeat runs, not every such curve was filed as active; the % refers to the signal ratio;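 also: cells stimulated with agonist L165041 at 300 nM final during compound exposure; series mostly up to about 62 µM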). The method, boiled down: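 HEK293H UAS-bla, PPARd; agonist L165041 300 nM final with cpd in DMSO; 37 C 17 h; FRET substrate, RT 2 h; fluorescence intensity.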
In test [14] the target is Bile acid receptor (Homo sapiens) (UniProt Q96RI1). As to the kind of experiment: qHTS assay to identify small molecule antagonists of the farnesoid-X-receptor (FXR) signaling pathway (AID 743217; active = well fitted inhibition curve with a large enough effect in the signal ratio in the repeat runs, not every such curve was filed as active; the % refers to the signal ratio). A digest of the protocol: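 GeneBLAzer FXR-UAS-bla HEK 293T, CDCA-stimulated (50 uM final). Compound treatment 16 h, 37 °C. Detection: beta-lactamase cleavage of B/G FRET substrate, fluorescence.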
Sequence of Bile acid receptor (Homo sapiens) (Q96RI1 whole entry, looked up): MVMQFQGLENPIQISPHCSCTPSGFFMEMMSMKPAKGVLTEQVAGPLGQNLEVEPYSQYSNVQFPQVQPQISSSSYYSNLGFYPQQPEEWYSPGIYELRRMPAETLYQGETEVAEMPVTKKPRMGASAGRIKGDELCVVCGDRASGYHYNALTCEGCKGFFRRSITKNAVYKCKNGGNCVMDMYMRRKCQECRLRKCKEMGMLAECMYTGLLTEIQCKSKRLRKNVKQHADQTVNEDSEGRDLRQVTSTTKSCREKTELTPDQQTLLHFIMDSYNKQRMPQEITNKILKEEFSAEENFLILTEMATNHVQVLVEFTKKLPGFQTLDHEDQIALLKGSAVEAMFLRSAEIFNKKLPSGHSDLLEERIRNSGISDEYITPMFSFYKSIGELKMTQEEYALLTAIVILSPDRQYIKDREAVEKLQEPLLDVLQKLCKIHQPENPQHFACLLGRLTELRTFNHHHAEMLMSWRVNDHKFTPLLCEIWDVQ

A short description of test [15]: qHTS assay to identify small molecule agonists of the farnesoid-X-receptor (FXR) signaling pathway - cell viability counter screen (AID 743218). Also: nearly all actives have a fitted effect of over 45% in size. A digest of the protocol:
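Parallel cytotoxicity test: compound-treated (16 h, 37 C) HEK 293T FXR-bla reporter cells were lysed with CellTiter-Glo and luminescence recorded.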

Test [16] concerns the target Bile acid receptor (Homo sapiens) (UniProt Q96RI1). As to the kind of experiment: qHTS assay to identify small molecule agonists of the farnesoid-X-receptor (FXR) signaling pathway (AID 743220; active = well fitted activation curve with a large enough effect in the signal ratio in the repeat runs, not every such curve was filed as active; the % refers to the signal ratio). A digest of the protocol: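 Beta-lactamase reporter under UAS control in GeneBLAzer FXR HEK 293T cells (5000/well) measured with LiveBLAzer FRET substrate after 2 h at room temperature. Compound exposure lasted 16 h at 37C.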

Test [17] in a line: qHTS assay to identify small molecule antagonists of the farnesoid-X-receptor (FXR) signaling pathway - cell viability counter screen (AID 743221; active = well fitted cell-killing curve with a large enough effect in the repeat runs, not every such curve was filed as active; also: nearly all actives have a fitted effect of over 50% in size). The method, boiled down:
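In GeneBLAzer FXR-UAS-bla HEK 293T cells stimulated with 50 uM chenodeoxycholic acid (final), compounds acted for 16 h at 37 C. Viability was assessed afterwards by CellTiter-Glo luminescence.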

Test [18] concerns the target Vitamin D3 receptor (Homo sapiens) (UniProt P11473). The test is described as follows: qHTS assay to identify small molecule agonists of the vitamin D receptor (VDR) signaling pathway (AID 743222; calls by dose curve). The method, boiled down:
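In VDR-bla cells, compound-induced beta-lactamase expression is quantified by FRET substrate fluorescence. Treatment lasts 16 h at 37C; substrate develops 2 h at room temperature.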

The target is the same in test [19]. As to the kind of experiment: qHTS assay to identify small molecule antagonists of the vitamin D receptor (VDR) signaling pathway (AID 743223; active = well fitted inhibition curve with a large enough effect in the signal ratio in the repeat runs, not every such curve was filed as active; the % refers to the signal ratio). The method, boiled down:
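Agonist 1alpha,25-dihydroxyvitamin D3 (3 nM in well) was added with each compound to VDR-bla cells preincubated 4 h. Cells stood 16 h at 37C, then FRET substrate 2 h at room temperature; fluorescence intensity recorded.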

A short description of test [20]: qHTS assay to identify small molecule antagonists of the peroxisome proliferator-activated receptor delta (PPARd) signaling pathway - cell viability counter screen (AID 743213). Also: nearly all actives have a fitted effect of over 50% in size. Also: potency is read from the fitted curve at half-maximal effect. A digest of the protocol:
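Cytotoxicity counter screen: CellTiter-Glo luminescence read 30 min after addition, in the same wells as the reporter assay. There, PPARd UAS-bla HEK293H cells (3000/well) were treated 17 h at 37 C with compound and 300 nM L165041.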

Records with an inconclusive call do not appear. The source made the active and inactive calls. Unless noted, calls follow the shape of the dose curve; as a rule, active = well fitted curve in the direction sought with a large enough effect in the repeat runs; inconclusive = weak or mixed curves; inactive = no such curve, though single readings can be large; an effect the other way counts as inactive or inconclusive.

Sequence of Peroxisome proliferator-activated receptor delta (Homo sapiens) (Q03181 whole entry, looked up): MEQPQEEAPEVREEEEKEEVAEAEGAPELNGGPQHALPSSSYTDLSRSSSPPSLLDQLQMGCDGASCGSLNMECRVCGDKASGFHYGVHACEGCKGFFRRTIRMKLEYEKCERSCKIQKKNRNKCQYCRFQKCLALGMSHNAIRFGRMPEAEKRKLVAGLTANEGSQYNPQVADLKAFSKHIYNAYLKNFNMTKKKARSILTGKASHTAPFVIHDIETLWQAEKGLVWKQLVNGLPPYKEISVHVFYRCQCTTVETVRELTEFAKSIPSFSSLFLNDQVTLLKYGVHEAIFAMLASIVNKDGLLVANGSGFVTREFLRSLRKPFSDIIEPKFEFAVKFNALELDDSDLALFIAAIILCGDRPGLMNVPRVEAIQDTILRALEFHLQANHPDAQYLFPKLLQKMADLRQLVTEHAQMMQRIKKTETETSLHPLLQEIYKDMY
Sequence of Vitamin D3 receptor (Homo sapiens) (P11473 whole entry, looked up): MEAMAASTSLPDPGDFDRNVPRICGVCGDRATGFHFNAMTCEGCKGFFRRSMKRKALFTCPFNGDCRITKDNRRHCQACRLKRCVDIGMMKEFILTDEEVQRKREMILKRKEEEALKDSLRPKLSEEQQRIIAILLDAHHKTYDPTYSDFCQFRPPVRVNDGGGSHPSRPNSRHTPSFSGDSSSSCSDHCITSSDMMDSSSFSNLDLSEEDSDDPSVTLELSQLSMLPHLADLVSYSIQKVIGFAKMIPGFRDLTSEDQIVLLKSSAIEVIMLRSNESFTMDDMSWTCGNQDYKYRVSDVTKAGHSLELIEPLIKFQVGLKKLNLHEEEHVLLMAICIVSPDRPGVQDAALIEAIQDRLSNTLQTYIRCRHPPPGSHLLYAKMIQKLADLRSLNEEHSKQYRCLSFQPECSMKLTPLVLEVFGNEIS
Sequence of Aryl hydrocarbon receptor (Homo sapiens) (P35869 whole entry, looked up): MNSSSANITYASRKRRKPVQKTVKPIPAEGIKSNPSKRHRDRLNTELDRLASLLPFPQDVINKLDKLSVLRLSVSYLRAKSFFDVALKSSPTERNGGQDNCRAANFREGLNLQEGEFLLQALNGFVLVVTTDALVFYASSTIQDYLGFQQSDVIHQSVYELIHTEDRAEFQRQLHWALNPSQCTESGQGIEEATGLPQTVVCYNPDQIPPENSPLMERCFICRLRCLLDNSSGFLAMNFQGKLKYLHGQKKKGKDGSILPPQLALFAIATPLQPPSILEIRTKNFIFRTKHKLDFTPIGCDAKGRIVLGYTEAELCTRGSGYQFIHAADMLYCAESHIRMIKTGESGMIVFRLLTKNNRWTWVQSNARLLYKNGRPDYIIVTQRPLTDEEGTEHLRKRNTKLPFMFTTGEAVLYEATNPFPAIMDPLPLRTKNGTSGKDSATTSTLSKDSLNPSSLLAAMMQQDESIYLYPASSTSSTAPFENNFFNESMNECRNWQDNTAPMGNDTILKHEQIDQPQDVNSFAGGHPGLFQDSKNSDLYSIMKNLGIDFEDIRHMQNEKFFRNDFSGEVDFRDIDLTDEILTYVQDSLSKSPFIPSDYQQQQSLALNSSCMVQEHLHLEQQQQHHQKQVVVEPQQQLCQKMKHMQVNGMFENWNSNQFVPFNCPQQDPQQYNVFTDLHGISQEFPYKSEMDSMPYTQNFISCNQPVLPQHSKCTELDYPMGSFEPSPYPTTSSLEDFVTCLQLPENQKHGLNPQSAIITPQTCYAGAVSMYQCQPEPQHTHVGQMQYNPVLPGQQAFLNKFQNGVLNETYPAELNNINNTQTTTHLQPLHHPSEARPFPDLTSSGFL

Regarding `ON=C1CCCC1`, the Potency result in [1], in test [2], in [3], in test [4], in [5] and in test [6] was “inactive” each time. Besides, the Potency result in test [7], in test [8], in test [9], in test [10], in [11] and in [12] was “inactive” each time. Moreover, the Potency result in test [13], in test [14], in test [15], in test [16], in [17] and in test [18] was “inactive” each time. The Potency result in test [19] was “inactive”.

For `CCOC(=O)O[C@]1(C(=O)OCCl)CC[C@H]2[C@@H]3CCC4=CC(=O)C=C[C@]4(C)[C@H]3[C@@H](O)C[C@@]21C`, the Potency entry in test [1], in [2], in test [3], in test [4], in test [6] and in [8] was “inactive” each time. In addition, the Potency result in [9], in test [10], in [11], in test [20], in test [14] and in test [15] was “inactive” in each case. Also, the Potency result in test [17] and in [19] was “inactive” throughout. In addition, in test [7], the Potency is 10.6 µM (active).

For `Nc1c(Cl)cc(Cl)cc1Cl`, the Potency result in test [1], in test [2], in test [3], in [4], in test [5] and in test [6] was “inactive” each time. Besides, the Potency entry in test [7], in [8], in test [9], in test [10], in [11] and in [12] was “inactive” each time. Also, the Potency result in test [13], in test [14], in test [15], in [16], in test [17] and in test [18] was “inactive” throughout.

In the case of `CCC(C)(C)C1CCCCC1OC(C)=O` (stereo unspecified), the Potency result in test [1], in test [2], in test [3], in test [4], in [5] and in [6] was “inactive” in each case. The Potency entry in test [8], in [11], in [12], in test [15] and in test [17] was “inactive” each time. For the same compound, the Potency in test [20] was 54.9 µM (active).

Take `O=C(O)c1c(Cl)cccc1Cl`: the Potency result in [1], in test [2], in test [3], in [4], in test [5] and in test [6] was “inactive” each time. The Potency result in test [7], in test [8], in [9], in [10], in test [12] and in [20] was “inactive” throughout. Also, the Potency result in test [13], in test [14], in [15] and in test [17] was “inactive” in each case.

Regarding `CCCC/C=C/CCCCO`, the Potency result in test [1], in test [2], in test [3], in [4], in [6] and in [7] was “inactive” throughout. The Potency entry in [8], in test [9], in [20], in test [17] and in test [18] was “inactive” in each case.

On to `Oc1ccc2c(c1)-c1ccccc1C2`, for which the Potency result in test [1], in [3], in test [4], in [6], in test [8] and in test [9] was “inactive” throughout. The Potency result in test [10], in [12], in [13], in [14], in [15] and in test [17] was “inactive” in each case. Also, the Potency entry in test [18] and in test [19] was “inactive” in each case. Also, the Potency in [7] was 4.86 µM (active).
